The source of these data is ChEMBL document CHEMBL1961873, “Compounds: GSK PKIS; Assays: Nanosyn kinase panel” (2012).

Test [1] addresses Casein kinase I isoform gamma-2 (Homo sapiens) (UniProt P78368). Conditions: at 1 µM.
The target of test [2] is Casein kinase I isoform gamma-3 (Homo sapiens) (UniProt Q9Y6M4). Conditions: at 0.1 µM.
The target is the same in test [3]. Conditions: at 1 µM.
Test [4] deals with Cyclin-dependent kinase 1 (Homo sapiens) (UniProt P06493). Conditions: at 0.1 µM.
The target is the same in test [5]. Conditions: at 1 µM.
The target of test [6] is Cyclin-dependent kinase 2 (Homo sapiens) (UniProt P24941). Conditions: at 0.1 µM.
Test [7] shares this target. Conditions: at 1 µM.
Test [8] shares this target. Conditions: at 0.1 µM. The source holds these as a separate data set.
Test [9] has the same target. Conditions: at 1 µM. This is another data set of the same source.
Test [10] deals with T1, CDK3/Cyclin E (Homo sapiens) (UniProt P24864+Q00526). Conditions: at 0.1 µM.
T1 sequence (P24864 whole entry, looked up): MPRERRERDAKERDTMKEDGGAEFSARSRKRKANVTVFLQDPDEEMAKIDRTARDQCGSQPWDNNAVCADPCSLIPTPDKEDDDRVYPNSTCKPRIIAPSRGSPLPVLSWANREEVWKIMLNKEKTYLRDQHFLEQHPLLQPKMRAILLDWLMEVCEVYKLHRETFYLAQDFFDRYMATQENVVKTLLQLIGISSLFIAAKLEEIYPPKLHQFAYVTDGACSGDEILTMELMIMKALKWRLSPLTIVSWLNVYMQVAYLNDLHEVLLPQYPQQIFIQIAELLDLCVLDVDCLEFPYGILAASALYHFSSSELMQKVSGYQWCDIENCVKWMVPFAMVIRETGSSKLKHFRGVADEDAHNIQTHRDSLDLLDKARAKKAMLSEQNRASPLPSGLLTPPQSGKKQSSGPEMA
T1 sequence (Q00526 whole entry, looked up): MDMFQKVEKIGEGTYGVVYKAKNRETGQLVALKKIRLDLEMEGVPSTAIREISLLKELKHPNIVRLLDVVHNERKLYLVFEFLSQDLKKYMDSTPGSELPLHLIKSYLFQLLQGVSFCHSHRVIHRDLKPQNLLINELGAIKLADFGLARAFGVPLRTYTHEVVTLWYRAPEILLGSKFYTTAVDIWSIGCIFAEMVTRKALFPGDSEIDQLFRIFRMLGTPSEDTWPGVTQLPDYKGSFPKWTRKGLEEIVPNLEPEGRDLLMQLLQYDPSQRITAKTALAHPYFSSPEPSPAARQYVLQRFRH
In test [11] the target is T1, CDK3/Cyclin E (Homo sapiens). Conditions: at 1 µM.
For test [12], the target named is Cyclin-dependent kinase 4 (Homo sapiens) (UniProt P11802). Conditions: at 0.1 µM.
Cyclin-dependent kinase 4 (Homo sapiens), sequence (P11802 whole entry): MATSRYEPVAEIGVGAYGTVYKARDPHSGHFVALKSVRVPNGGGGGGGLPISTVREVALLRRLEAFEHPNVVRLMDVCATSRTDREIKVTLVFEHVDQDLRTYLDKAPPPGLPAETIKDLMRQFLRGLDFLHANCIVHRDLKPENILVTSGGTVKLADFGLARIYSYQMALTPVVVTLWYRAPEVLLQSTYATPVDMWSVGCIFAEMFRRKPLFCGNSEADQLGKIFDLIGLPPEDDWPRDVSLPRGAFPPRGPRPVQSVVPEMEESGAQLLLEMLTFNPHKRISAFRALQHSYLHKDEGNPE
For test [13] the target is unchanged. Conditions: at 1 µM.
Test [14] concerns the target Cyclin-dependent kinase 5 (Homo sapiens) (UniProt Q00535). Conditions: at 0.1 µM.
Test [15] has the same target. Conditions: at 1 µM.
Test [16] deals with Cyclin-dependent kinase 6 (Homo sapiens) (UniProt Q00534). Conditions: at 0.1 µM.
Cyclin-dependent kinase 6 (Homo sapiens), sequence (Q00534 whole entry): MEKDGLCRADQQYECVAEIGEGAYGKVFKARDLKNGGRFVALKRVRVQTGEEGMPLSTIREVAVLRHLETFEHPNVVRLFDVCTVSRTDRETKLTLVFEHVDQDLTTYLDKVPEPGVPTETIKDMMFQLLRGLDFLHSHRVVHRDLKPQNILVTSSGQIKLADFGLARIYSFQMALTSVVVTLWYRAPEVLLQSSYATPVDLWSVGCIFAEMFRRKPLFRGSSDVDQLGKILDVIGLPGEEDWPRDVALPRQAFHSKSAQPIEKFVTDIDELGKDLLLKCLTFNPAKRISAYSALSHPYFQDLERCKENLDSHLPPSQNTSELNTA
The target is the same in test [17]. Conditions: at 1 µM.
Test [18] concerns the target Dual specificity protein kinase CLK2 (Homo sapiens) (UniProt P49760). Conditions: at 0.1 µM.
For test [19] the target is unchanged. Conditions: at 1 µM.
Test [20] concerns the target Dual specificity protein kinase CLK3 (Homo sapiens) (UniProt P49761). Conditions: at 0.1 µM.

Cyclin-dependent kinase 1 (Homo sapiens), sequence (P06493 whole entry, looked up): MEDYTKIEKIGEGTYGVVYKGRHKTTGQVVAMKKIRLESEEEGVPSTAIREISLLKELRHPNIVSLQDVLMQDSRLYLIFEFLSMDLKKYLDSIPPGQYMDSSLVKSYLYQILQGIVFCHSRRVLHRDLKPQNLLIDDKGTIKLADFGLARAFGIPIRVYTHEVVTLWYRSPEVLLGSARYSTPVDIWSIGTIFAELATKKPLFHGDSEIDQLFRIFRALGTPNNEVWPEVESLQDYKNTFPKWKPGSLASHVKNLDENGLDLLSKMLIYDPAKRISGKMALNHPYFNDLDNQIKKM
Casein kinase I isoform gamma-3 (Homo sapiens), sequence (Q9Y6M4 whole entry, looked up, canonical isoform): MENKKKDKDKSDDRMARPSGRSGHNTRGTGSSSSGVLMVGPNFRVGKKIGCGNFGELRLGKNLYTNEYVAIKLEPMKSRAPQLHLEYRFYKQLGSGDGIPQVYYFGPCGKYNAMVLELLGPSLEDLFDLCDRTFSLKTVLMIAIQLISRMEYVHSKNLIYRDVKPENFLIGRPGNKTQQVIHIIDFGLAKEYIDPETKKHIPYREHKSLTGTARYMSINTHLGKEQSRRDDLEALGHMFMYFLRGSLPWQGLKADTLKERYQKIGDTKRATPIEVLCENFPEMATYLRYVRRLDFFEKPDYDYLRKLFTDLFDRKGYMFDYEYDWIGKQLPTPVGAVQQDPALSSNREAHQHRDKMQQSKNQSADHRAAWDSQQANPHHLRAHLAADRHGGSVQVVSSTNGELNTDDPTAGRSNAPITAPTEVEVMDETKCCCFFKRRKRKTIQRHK
Casein kinase I isoform gamma-2 (Homo sapiens), sequence (P78368 whole entry, looked up, canonical isoform): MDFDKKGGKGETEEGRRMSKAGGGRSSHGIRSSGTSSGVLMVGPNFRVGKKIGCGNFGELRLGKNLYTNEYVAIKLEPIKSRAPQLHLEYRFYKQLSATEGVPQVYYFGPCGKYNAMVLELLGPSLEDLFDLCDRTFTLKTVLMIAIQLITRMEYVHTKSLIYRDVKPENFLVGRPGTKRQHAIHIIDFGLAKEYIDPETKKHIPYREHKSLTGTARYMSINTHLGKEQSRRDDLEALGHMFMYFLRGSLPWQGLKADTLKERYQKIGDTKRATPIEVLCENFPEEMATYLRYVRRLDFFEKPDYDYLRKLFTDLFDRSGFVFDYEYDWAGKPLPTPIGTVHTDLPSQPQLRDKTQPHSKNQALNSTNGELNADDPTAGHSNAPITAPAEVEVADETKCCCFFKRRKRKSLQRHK
Cyclin-dependent kinase 5 (Homo sapiens), sequence (Q00535 whole entry, looked up): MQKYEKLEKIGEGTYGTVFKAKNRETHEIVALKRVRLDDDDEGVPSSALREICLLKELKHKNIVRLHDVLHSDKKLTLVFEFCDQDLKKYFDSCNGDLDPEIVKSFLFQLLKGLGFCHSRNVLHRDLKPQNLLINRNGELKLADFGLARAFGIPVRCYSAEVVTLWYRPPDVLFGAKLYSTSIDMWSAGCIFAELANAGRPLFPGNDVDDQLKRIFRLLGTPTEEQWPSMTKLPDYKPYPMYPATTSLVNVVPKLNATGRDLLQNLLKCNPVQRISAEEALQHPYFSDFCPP
Dual specificity protein kinase CLK3 (Homo sapiens), sequence (P49761 whole entry, looked up): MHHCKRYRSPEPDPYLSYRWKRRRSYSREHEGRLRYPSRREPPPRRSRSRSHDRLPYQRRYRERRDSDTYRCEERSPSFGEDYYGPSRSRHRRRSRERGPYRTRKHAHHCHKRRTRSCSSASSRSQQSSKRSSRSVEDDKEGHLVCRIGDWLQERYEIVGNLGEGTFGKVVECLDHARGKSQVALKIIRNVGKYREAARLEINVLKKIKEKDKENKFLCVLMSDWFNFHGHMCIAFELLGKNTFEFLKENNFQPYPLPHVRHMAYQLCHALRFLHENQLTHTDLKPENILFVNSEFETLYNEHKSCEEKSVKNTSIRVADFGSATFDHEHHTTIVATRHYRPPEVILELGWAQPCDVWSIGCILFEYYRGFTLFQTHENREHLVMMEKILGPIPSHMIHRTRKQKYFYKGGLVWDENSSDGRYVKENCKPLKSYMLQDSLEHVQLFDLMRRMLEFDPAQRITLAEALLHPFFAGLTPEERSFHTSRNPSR
Dual specificity protein kinase CLK2 (Homo sapiens), sequence (P49760 whole entry, looked up): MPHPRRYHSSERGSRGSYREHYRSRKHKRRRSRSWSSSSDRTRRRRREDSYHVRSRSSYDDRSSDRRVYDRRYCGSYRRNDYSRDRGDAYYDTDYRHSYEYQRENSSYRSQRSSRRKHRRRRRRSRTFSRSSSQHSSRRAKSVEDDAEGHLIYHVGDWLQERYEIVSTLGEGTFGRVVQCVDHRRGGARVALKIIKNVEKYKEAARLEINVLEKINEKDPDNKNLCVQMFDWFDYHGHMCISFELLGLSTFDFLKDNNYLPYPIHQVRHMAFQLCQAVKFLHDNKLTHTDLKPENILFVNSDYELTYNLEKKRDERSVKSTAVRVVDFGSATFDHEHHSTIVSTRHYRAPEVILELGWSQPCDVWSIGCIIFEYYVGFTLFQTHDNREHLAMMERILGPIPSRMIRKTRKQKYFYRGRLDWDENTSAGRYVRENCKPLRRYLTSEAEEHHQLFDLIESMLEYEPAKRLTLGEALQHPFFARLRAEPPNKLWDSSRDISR

A word on the inhibition: it is the change of the read-out against control, counted positive when it falls. Turning to `COc1cccc(-c2c[nH]c3c(N/N=C/c4ccncc4)ncnc23)c1`, the inhibition in [1] came to 4.26%; in [2], 1.09%; in test [3], 4.42%; in test [4], 42%; in [5] it was 74.2%; in test [6], 30.4%. In addition, the inhibition in test [7] is 73.7%; in test [8], 9.46%; in test [9], 45.5%; in test [10], 6.61%; in test [11], 51.3%; in [12] it was 10.5%. Also, the inhibition in test [13] was determined as 45.7%; in test [14] it was 38.8%; in [15], 73.1%; in test [16] it was 12.2%; in test [17], 51.4%; in test [18] it was 2.83%. For the same molecule, the inhibition in [19] was determined as 20.4%; in [20] it was 2.11%.
Turning to `COc1ccc2c(-c3ccnc(Nc4cccc(OC(F)(F)F)c4)n3)cnn2n1`, the inhibition in test [1] was determined as 7.44%; in test [2], 4.96%; in test [3], 6.47%; in test [4], 5.27%; in [5], 41.2%; in test [6], 11.1%. The inhibition is 60.1% in [7]; 14.8% in [8]; 57% in test [9]; 3.19% in test [10]; 20.3% in test [11]; 3.8% in test [12]. Moreover, the inhibition came out at 18% in test [13]; 5.51% in test [14]; 36.3% in [15]; 9.65% in [16]; 14.6% in test [17]; 95.4% in [18]. Besides, the values for the inhibition in [19] and in test [20] were 98.3% and 13.2%, respectively.
As for `COC(=O)c1sc(-n2cnc3cc(OC)c(OC)cc32)cc1OCc1ccccc1C(F)(F)F`, the inhibition in [1] is 4.73%; in test [2] it was 3.9%; in test [3] it was 2.94%; in test [4] it was -0.15%; in [5] it was 1.15%; in test [6], 1.51%. Besides, the inhibition in [7] was 3.81%; in test [8], 4.73%; in test [9], 8.33%; in test [10], 3.47%; in test [11], -1.85%; in [12], 2.28%. The inhibition in [13] is 3.18%; in [14] it was 1.35%; in [15] it was 2.46%; in [16] it was -2.2%; in [17], 5.15%; in [18] it was 1.6%. Besides, the inhibition in test [19] was determined as 2.65%; in test [20], 0.11%.
Take `O=C(Nc1n[nH]c2cc(-c3ccc(F)cc3)ccc12)C1CC1`: the inhibition in test [1] was 3.16%; in test [2] it was 1.93%; in [3] it was 3.02%; in test [4] it was 0.08%; in test [5] it was 4.52%; in [6] it was -0.94%. Also, the inhibition amounted to 5.81% in test [7]; 2.56% in test [8]; 6.81% in [9]; 2.18% in test [10]; 2.42% in test [11]; 2.64% in [12]. In addition, the inhibition in test [13] is 6.92%; in test [14] it was 0.56%; in [15], 3.03%; in [16], -1.47%; in [17], 24.6%; in test [18], 0.75%. The inhibition in test [19] was 0.48%; in test [20] it was 1.11%.
With `c1ccc(COc2ccc(Nc3ncnc4ccc(-c5ccco5)cc34)cc2)cc1`, the inhibition is 0.91% in [1]; 0.33% in [2]; 1.68% in test [3]; 0.19% in test [4]; 2.26% in test [5]; 1.69% in [6]. The inhibition in [7] was 1.48%; in [8], 0.66%; in [9], 2.25%; in [10], 0.53%; in [11], -1.75%; in [12] it was -0.08%. For the same molecule, the inhibition is 2.95% in test [13]; 0.18% in [14]; 1.53% in test [15]; -2.29% in test [16]; -1.6% in test [17]; 0.31% in test [18]. Moreover, the inhibition in [19] and in test [20] was -0.79% each time.
For the molecule `CS(=O)(=O)CCNCc1ccc(-c2ccc3ncnc(Nc4ccc(OCc5ccccc5)c(C(F)(F)F)c4)c3c2)o1`, the inhibition in test [1] amounted to 4.2%; in test [2], 3.19%; in test [3], 2.56%; in test [4], 0.28%; in [5], 1.7%; in test [6] it was 6.22%. In addition, the inhibition was 8.37% in test [7]; 2.59% in test [8]; 4.6% in test [9]; 0.51% in test [10]; -3.61% in test [11]; 2.38% in test [12]. The inhibition in test [13] was 3.96%; in test [14], 0.23%; in [15] it was 1.58%; in [16], -1.88%; in test [17], -4.19%; in test [18], 0.79%. Further, the inhibition is -2.13% in test [19] and 0.57% in test [20].
Take `CC(=O)NCc1cccc(C#Cc2cncnc2Nc2ccc(OCc3cccc(F)c3)c(Cl)c2)c1`: the inhibition in test [1] was 0.99%; in test [2] it was -1.04%; in test [3] it was -0.37%; in [4], 0.28%; in [5], 2.88%; in test [6], 1.01%. For the same molecule, the inhibition in [7] is -3.16%; in test [8], 1.24%; in [9], 3.29%; in [10], 1.84%; in [11], -1.44%; in [12] it was 1.51%. Besides, the inhibition was 5.22% in test [13]; 1.7% in [14]; 5.29% in [15]; -2.35% in test [16]; 5.05% in test [17]; 1% in test [18]. Besides, the results for the inhibition in test [19] and in test [20] were -0.78% and 0.32%, respectively.
`CCN1CCC(CC(=O)Nc2n[nH]c3nnc(-c4cccc(F)c4F)cc23)CC1`: the inhibition in test [1] is -0.19%; in [2], -0.19%; in test [3] it was 1.47%; in test [4], 1.67%; in test [5], 8.73%; in [6], 2.71%. The inhibition came to 13.8% in test [7]; 1.12% in test [8]; 7.61% in test [9]; 0.16% in test [10]; 2.37% in test [11]; 5.41% in test [12]. The inhibition was 32.5% in [13]; 1.05% in test [14]; 7.07% in test [15]; -1.17% in test [16]; 17.4% in [17]; 5.35% in test [18]. Besides, the inhibition in [19] is 29.9%; in test [20], -0.51%.
Take `CCCN1CCC(c2ccc(Nc3nc(Nc4cc(F)ccc4C(N)=O)c4cc[nH]c4n3)c(OC)c2)CC1`: the inhibition worked out at 72.7% in test [1]; 35.4% in [2]; 79.8% in test [3]; 1.73% in test [4]; 6.31% in test [5]; 1.78% in test [6]. For the same molecule, the inhibition is 0.94% in test [7]; 7.06% in [8]; 11.8% in test [9]; 4.1% in test [10]; -1.93% in test [11]; 7.7% in test [12]. Besides, the inhibition in [13] was 25.7%; in [14] it was 2.09%; in [15] it was 6.47%; in test [16], 4.48%; in test [17] it was 17.9%; in test [18], 59.1%. The inhibition in test [19] was found to be 93.8%; in test [20], 3.2%.
On to `Cc1cccc(Nc2ncc(-c3ccccc3)o2)c1`, for which the inhibition in [1] was found to be 3.38%; in test [2], 2.18%; in test [3] it was 2.99%; in [4] it was 3.39%; in test [5], 5.05%; in [6], 4.32%. Besides, the inhibition in [7] was 8.62%; in test [8] it was 1.61%; in test [9], 9.01%; in test [10] it was -0.22%; in test [11], 4.71%; in [12], 1.95%. The inhibition in test [13] was 5.69%; in [14] it was 1.51%; in test [15] it was 7.89%; in test [16] it was -1.21%; in [17], 11.3%; in test [18], 1.65%. Further, the results for the inhibition in test [19] and in test [20] were 4.78% and 1.1%, respectively.
For the molecule `CCCN(CCS(C)(=O)=O)Cc1ccc(-c2ccc3ncnc(Nc4ccc(OCc5cccc(F)c5)c(Cl)c4)c3c2)o1`, the inhibition in test [1] was 3.18%; in test [2], -1.08%; in [3], 1.11%; in test [4], 2.23%; in [5], 8.04%; in [6] it was 0.78%. In addition, the inhibition is -1.6% in [7]; 1.97% in test [8]; 7% in test [9]; 0.67% in test [10]; -1.26% in [11]; 1.25% in [12]. Besides, the inhibition was 5.06% in [13]; 2.08% in test [14]; 6.83% in test [15]; 1.99% in test [16]; 7% in test [17]; 1.46% in test [18]. In addition, the inhibition in [19] was determined as 0.75%; in [20], 1.51%.
Turning to `Nc1nc(-c2ccc(F)cc2)c(-c2ccc3ncccc3n2)s1`, the inhibition in [1] came out at 8.8%; in test [2], 4.7%; in test [3], 16.9%; in test [4], 3.94%; in test [5], 8.07%; in test [6], 3.61%. Moreover, the inhibition in test [7] was found to be 0.25%; in test [8], 6.09%; in test [9] it was 10.7%; in [10], 3.73%; in test [11], 1.75%; in [12], 6.95%. In addition, the inhibition in test [13] stood at 9.34%; in [14], 4.02%; in [15], 7.28%; in [16], 4.34%; in test [17], 7.53%; in [18], 2.98%. Besides, the inhibition in test [19] was found to be 8.8%; in [20], 3.31%.
In the case of `Nc1ncc(-c2cccc(S(N)(=O)=O)c2)c2scc(-c3ccc(F)c(Cl)c3)c12`, the inhibition in test [1] was found to be 3.79%; in test [2], 2.58%; in test [3], 4.97%; in test [4], 1.33%; in test [5] it was 2.57%; in test [6], 1.79%. For the same molecule, the inhibition was 2.91% in test [7]; 2.68% in test [8]; 5.08% in test [9]; -2.34% in [10]; -4.84% in test [11]; 1.97% in [12]. The inhibition in [13] was 3.55%; in [14], 1.01%; in test [15] it was 2.29%; in test [16] it was -0.13%; in test [17] it was 1.9%; in test [18], 2.7%. Besides, the inhibition in test [19] is -0.72%; in test [20] it was 1.16%.
